Screening results as filed in PubChem BioAssay.
Only some compounds are listed: those with a hit (about 2.6% of all), similar ones and a draw of the others.
Cruzain inh Det: cruzain (T. cruzi) inhibition with detergent; Potency, µM, for the others: max response, negative = inhibition, hits mostly inhibitors; P25779; 200,000 tested, 0.43% active; purified cruzain, Z-FR-AMC fluorescence, 0.01% Triton;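 also: plate controls were neutral wells for no effect and buffer without enzyme for full effect; nearly all actives have a fitted effect of over 40% in size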
Target sequence (P25779 123-467 limits assumed): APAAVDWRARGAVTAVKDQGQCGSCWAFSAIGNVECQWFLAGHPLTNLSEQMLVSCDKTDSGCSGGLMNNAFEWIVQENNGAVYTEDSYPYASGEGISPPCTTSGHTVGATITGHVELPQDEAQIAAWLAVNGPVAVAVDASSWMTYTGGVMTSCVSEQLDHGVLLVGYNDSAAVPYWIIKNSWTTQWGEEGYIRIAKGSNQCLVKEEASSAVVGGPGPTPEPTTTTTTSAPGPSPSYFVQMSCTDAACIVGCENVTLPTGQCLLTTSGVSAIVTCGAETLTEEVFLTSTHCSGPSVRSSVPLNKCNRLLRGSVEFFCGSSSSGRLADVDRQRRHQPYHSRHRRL
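Purified cruzain (1.5 nM final) was preincubated with compounds for 15 min at room temperature in 100 mM sodium acetate pH 5.5, 5 mM DTT, 0.01% Triton X-100. Reaction started with 2 uM Z-FR-AMC; AMC fluorescence change over 60 s gave activity.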
Cruzain noTriton: blocks cruzain activity in detergent-free assay; P25779; purified cruzain, Z-FR-AMC fluorescence, no detergent; Potency, µM, for the others: max response, negative = inhibition, actives largely listed as inhibitors; 200,000 tested, 2.3% active; AID 1476;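 also: plate controls were enzyme without inhibitor for no effect and buffer without enzyme for full effect; nearly all actives have a fitted effect of over 40% in size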
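Detergent-free condition (0.00005% Triton X-100) in acetate buffer pH 5.5 with DTT. 1.5 nM enzyme and compound were pre-mixed 15 min, then 2 uM Z-FR-AMC substrate added; reaction progress from fluorescence change between first and third reads (60 s).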
Active calls of the source: *; ? = inconclusive. Calls follow the shape of the dose curve; as a rule, active = well fitted curve in the direction sought with a large enough effect; inconclusive = small, poorly fitted or top-dose-only effect, or another doubt; inactive = no such curve, though single readings can be large; an effect the other way counts as inactive or inconclusive. Potency is read from the fitted curve at half-maximal effect.

SMILES | Cruzain inh Det | Cruzain noTriton
COc1ccc(/C=c2\s/c(=C/C(=O)c3ccc(C)cc3)[nH]c2=O)c(OC)c1 | -6.9% | 25.1µM*
CCN1CCc2c(sc(N)c2C#N)C1 | -2.8% | -5.4%
COCCNc1nc(C)nc2c1nc(-c1ccccc1)n2CC1CCN(C)CC1 | -3.5% | -4.6%
COc1ccc(C)cc1NC(=O)NCc1ccc2c(c1)CCN2C(=O)c1ccccc1 | -3.1% | 20µM*
Cc1ccc(S(=O)(=O)CCC(=O)OCc2ccc(Cl)cc2)cc1 | -2.7% | 4.6%
Nc1ccc(C(=O)Nc2nc3ccccc3s2)cc1 | -9.1% | 4.8%
COC(=O)c1ccc(COC(=O)c2ccc(CS(=O)(=O)c3ccc(C)cc3)cc2)cc1 | -1.8% | 25.1µM*
CC1CCc2c(sc(NC(=O)C3c4ccccc4Oc4ccccc43)c2C(N)=O)C1 (stereo not drawn) | -6.3% | 25.1µM*
N#Cc1c[nH]n2c(NC3CCCC3)c(-c3ccc(Cl)cc3)nc12 | -8.3% | ?
CN(C)c1ccc(-c2nc(NCCc3cnc[nH]3)c3ccccc3n2)cc1 | -8.4% | -7.8%
COc1cccc(NC(=O)CSc2nnc(COc3ccc4c(c3)CCCC4)o2)c1 | -1.3% | 13.7%
COc1ccccc1-n1ncc2c(=O)[nH]c(SCC(=O)Nc3cccc(F)c3)nc21 | 1.2% | -7.9%
CCOC(=O)C(Cc1ccccc1)C(=O)Nc1ccccc1C (stereo not drawn) | 2.2% | 3.5%
CCc1ccc(-c2csc(NC(=O)COC(=O)CCc3nc4ccccc4s3)n2)cc1 | -3.4% | 12.6µM*
COc1ccc(CNC(=O)c2ccc(-c3nc(CSc4ccc(C)cc4)c(C)o3)cc2)c(OC)c1 | 4.7% | 2.5%
Cc1cccc(CCNC(=O)c2ccc3c(c2)nc2n3CCOC2)c1 | -1.2% | -1.1%
Cc1c(OCc2ccc([N+](=O)[O-])cc2)ccc2c3c(c(=O)oc12)CCC3 | -0.7% | -19.3%
O=C(Nc1nc2c(F)cc(F)cc2s1)c1ccc(S(=O)(=O)N2CCc3ccccc32)cc1 | -1.3% | -17.3%
Cc1ccc(C(=O)/C=C/c2cn(CC(O)CN3CCc4ccccc43)c3ccccc23)cc1 (stereo not drawn) | -4.2% | 10µM*
COc1ccc(NC(=O)c2cc3ccccn3n2)cc1 | -0.8% | -10.0%
Cc1nn2c(=O)cc(COC(=O)c3cccc(NC(=O)COc4ccccc4C)c3)nc2s1 | -0.9% | 16.1%
Cc1ccc(C(=O)N/C(=C/c2ccc(Cl)cc2)C(=O)Nc2cccc(C(=O)O)c2)cc1 | -7.7% | ?
CC(C)C(=O)NCCc1nc2ccccc2n1CCCOc1ccc(Cl)cc1 | -1.7% | 22.3%
Nc1sc2c(c1C(=O)c1ccccc1)CCCC2 | -8.2% | -23.9%
COc1ccc2cc(C(=O)NCc3ccc4c(c3)CCN4C(=O)c3ccc(F)cc3)[nH]c2c1 | -0.8% | 25.1µM*
SMILES | Cruzain inh Det | Cruzain noTriton
COc1cc(C(=O)Nc2nc(-c3ccc(Cl)cc3)c(C)s2)ccc1OCC(=O)Nc1ccc(F)cc1 | -1.5% | 15.8µM*
COc1ccc(CCNC(=O)CCn2c(=O)c3ccccc3n(Cc3cc(C)ccc3C)c2=O)cc1OC | -0.2% | -2.4%
O=C(Nc1ccc2ccccc2c1)c1nn(C23CC4CC(CC(C4)C2)C3)cc1Br | 4.2% | 10µM*
CCOC(=O)c1cc(OC(=O)c2cccc(F)c2)n(-c2ccccc2)n1 | -5.0% | 7.5%
COc1ccc(C(C(=O)NC2CCCCC2)N(C(=O)CCl)c2ccc(Cl)cc2)cc1 (stereo not drawn) | 2.4% | ?
CSc1nsc(/C=C/Nc2cccc(Cl)c2)c1C#N | -6.3% | 20µM*
O=C(NCc1ccc(-c2nc3ccccc3s2)cc1)c1ccco1 | -3.4% | 25.1µM*
COc1ccccc1[C@@H]1C(c2ccccc2)=NN(c2ccc(Br)cc2)[C@H]1C(=O)N1CCOC1=O | 0.0% | 17.8µM*
O=C(Nc1cccc(S(=O)(=O)Nc2ccccc2Cl)c1)c1ccc(Cl)nc1 | -3.9% | 0.5%
CSc1nc(N)c2ncn([C@@H]3O[C@H](COP(=O)(O)OP(=O)(O)O)[C@H](O)[C@H]3O)c2n1 | 3.3% | -4.2%
c1ccc(-c2ncc(CSc3nncn3-c3ccccc3)s2)cc1 | -1.6% | 11.7%
Cc1onc(-c2ccccc2Cl)c1C(=O)Nc1ccc2c(c1)OCO2 | -2.0% | -0.8%
O=C(COc1ccccc1)Nc1nnc2n1CCS2 | -0.2% | 6.3%
CCc1ccc(-c2nc(NC(=O)c3ccc(OCC(=O)Nc4ccc(F)cc4)c(OC)c3)sc2C)cc1 | -4.8% | 3.98µM*
COC(=O)c1c(NC(=O)/C=C/c2ccc(OC)c(OC)c2)sc2c1CCC2 | 0.3% | 1.3%
C=C(C)CN=C1NN=C(c2cc(C)n(-c3ccc(C)cc3)c2C)CS1 | -5.8% | 7.94µM*
CN(CCOc1ccc(-c2ccn(S(=O)(=O)c3c(Cl)cccc3Cl)n2)cc1)c1ccccn1 | 6.4% | ?
COc1ccc(C(C(=O)NC2CCCC2)N(C(=O)c2snc(-c3ccc(F)cc3)c2N)c2ccccc2)cc1 (stereo not drawn) | 7.1% | 7.94µM*
